This note sets out measurements from PubChem BioAssay (NCATS).

Results filed as inconclusive are left out. The source made the active and inactive calls. Unless noted, the call rests on the fitted dose curve; in most records, active means well fitted curve in the direction sought with a large enough effect; inconclusive means small, poorly fitted or top-dose-only effect, or another doubt; inactive means no such curve, though single readings can be large; an effect the other way counts as inactive or inconclusive.

Assay [1] deals with Alpha-galactosidase (Coffea arabica) (UniProt Q42656). The assay can be described thus: Counterscreen for Glucocerebrosidase Inhibitors: qHTS Assay for Coffee Bean alpha-Galactosidase at pH 4.5 (AID 957). Further: series mostly up to about 77 µM. In outline: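 Fluorogenic qHTS at pH 4.5 (citrate buffer with Tween-20): 2 nM enzyme, 80 uM 4-MU-alpha-galactoside substrate, compound titrated 0.7 nM to 77 uM, 20 min room temperature. Glycine/NaOH stop; 4-MU read Ex 365/Em 440; Hill-equation AC50 against no-enzyme and enzyme controls.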
Sequence of Alpha-galactosidase (Coffea arabica) (Q42656 whole entry, looked up): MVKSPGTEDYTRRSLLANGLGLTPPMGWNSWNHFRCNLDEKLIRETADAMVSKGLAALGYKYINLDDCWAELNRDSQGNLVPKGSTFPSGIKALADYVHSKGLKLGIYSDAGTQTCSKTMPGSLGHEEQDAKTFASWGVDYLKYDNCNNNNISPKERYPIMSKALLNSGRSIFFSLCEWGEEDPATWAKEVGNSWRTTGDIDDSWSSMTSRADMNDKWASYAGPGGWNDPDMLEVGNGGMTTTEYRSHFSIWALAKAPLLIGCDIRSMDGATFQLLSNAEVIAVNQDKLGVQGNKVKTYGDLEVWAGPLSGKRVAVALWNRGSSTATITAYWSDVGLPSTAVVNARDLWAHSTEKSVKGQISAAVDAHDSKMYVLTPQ
For orientation: Counterscreens check selectivity or assay interference.

Assay [2] has the same target. The assay can be described thus: Counterscreen for Glucocerebrosidase Inhibitors: qHTS Assay for Coffee Bean alpha-Galactosidase at pH 5.9 (AID 998). In outline: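 Enzyme 2 nM + cpd (0.7 nM–77 uM titration) + 4-MU-alpha-Gal 80 uM, pH 5.9 citrate/Tween-20, RT 20 min, NaOH/glycine stop pH 10, fluor 365/440. Normalized to no-enzyme and full-activity controls; Hill-fit AC50.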

The nature of assay [3]: Validation screen for inhibitors of Lassa infection (AID 463096; calls by dose curve).
Assay [4] is described as follows: Inducers of the Endoplasmic Reticulum Stress Response (ERSR) in human glioma: Validation (AID 504836). The method, boiled down:
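Stably transfected U87-MG glioma cells carrying a GRP78-based luciferase sensor; 16 h compound incubation. Luminescence end-point read 10 min after Bright-Glo addition at room temperature.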

Assay [5] can be described thus: qHTS for Inhibitors of the Functional Ribonucleoprotein Complex (vRNP) of Lassa (LASV) Arenavirus: LASV Primary Screen - GLuc reporter signal (AID 1347082; calls by dose curve; tested in HEK293 reporter line; further: series mostly up to about 57 µM; nearly all actives have a fitted effect of over 60% in size). A general note: Quantitative high-throughput screening tests each substance at several concentrations.
Assay [6] in a line: qHTS for Inhibitors of the Functional Ribonucleoprotein Complex (vRNP) of Lassa (LASV) Arenavirus: Viability assay - alamar blue signal for LASV Primary Screen (AID 1347083; calls by dose curve; tested in HEK293 reporter line; further: series mostly up to about 57 µM; nearly all actives have a fitted effect of over 80% in size).
The nature of assay [7]: qHTS for Inhibitors of the Functional Ribonucleoprotein Complex (vRNP) of Lymphocytic Choriomeningitis Arenaviruses (LCMV): Viability assay - alamar blue signal for LCMV Primary Screen (AID 1347085; calls by dose curve; tested in HEK293 reporter line; further: series mostly up to about 57 µM; nearly all actives have a fitted effect of over 80% in size).
Assay [8] addresses Nucleoprotein (Lymphocytic choriomeningitis virus (strain Armstrong)) (UniProt P09992). The assay can be described thus: qHTS for Inhibitors of the Functional Ribonucleoprotein Complex (vRNP) of Lymphocytic Choriomeningitis Arenaviruses (LCMV): LCMV Primary Screen - GLuc reporter signal (AID 1347086; calls by dose curve; further: series mostly up to about 57 µM; nearly all actives have a fitted effect of over 70% in size).
A short description of assay [9]: Quantitative high throughput screen for delayed death inhibitors of the malarial parasite plastid, 96 hour incubation (AID 488745). Further: potency means the concentration at half of the fitted maximal effect; nearly all actives have a fitted effect of over 70% in size. In outline:
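Decreased firefly luciferase luminescence indicates inhibited growth of reporter-integrated P. falciparum after two generations (96 h, 37 C, 5% CO2). Infected erythrocytes at 0.1% parasitemia, 2% hematocrit, in Albumax-supplemented RPMI 1640.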

Assay [10] is described as follows: Quantitative high throughput screen for delayed death inhibitors of the malarial parasite plastid, 48 hour incubation (AID 488752). Further: potency means the concentration at half of the fitted maximal effect; nearly all actives have a fitted effect of over 65% in size. In outline: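 One-generation (48 h) growth assay: a decrease in luciferase signal from an integrated reporter in P. falciparum-infected red cells (0.1% parasitemia, 2% hematocrit) after compound exposure at 37 C indicates parasite inhibition.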

In assay [11] the target is Flap endonuclease 1 (Homo sapiens) (UniProt P39748). The assay can be described thus: qHTS Validation Assay for the Inhibitors of Human Flap endonuclease 1 (FEN1) (AID 488816). In outline:
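Enzyme reagent 10 nM; cpds pinned; 15 min RT preinc.; substrate 50 nM final; reads t=0 and 15 min; no-enzyme buffer wells as neg. control; normalized data, 4-parameter Hill fit.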

The target of assay [12] is Arylsulfatase A (Homo sapiens) (UniProt P15289). The assay can be described thus: qHTS screen for enhancers of Arylsulfatase A (ASA1): LOPAC Validation Assay (AID 720538). In outline: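 Read-out: fluorescence at Ex=525/Em=598 nm after 1N NaOH final stop. Patient fibroblasts carrying ASA-I179S had 48h compound exposure, then 14h room-temperature pNCS hydrolysis (0.5mM final) in lysis buffer. Signal increase = enhanced activity.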
Sequence of Arylsulfatase A (Homo sapiens) (P15289 whole entry, looked up): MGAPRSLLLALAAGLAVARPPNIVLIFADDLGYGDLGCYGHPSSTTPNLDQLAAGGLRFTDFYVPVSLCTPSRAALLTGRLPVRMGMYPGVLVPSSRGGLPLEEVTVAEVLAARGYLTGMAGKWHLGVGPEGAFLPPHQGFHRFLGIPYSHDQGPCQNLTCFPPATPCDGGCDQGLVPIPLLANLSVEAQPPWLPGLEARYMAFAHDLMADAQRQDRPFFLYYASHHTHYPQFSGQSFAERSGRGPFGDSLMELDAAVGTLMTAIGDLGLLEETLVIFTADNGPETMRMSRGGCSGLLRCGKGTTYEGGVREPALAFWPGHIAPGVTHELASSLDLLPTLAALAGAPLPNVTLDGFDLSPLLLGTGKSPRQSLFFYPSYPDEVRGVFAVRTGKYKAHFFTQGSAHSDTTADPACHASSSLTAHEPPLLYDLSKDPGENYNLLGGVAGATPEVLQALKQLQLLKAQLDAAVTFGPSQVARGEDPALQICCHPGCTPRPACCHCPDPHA

The target in assay [13] is M-phase phosphoprotein 8 (Homo sapiens) (UniProt Q99549). The assay can be described thus: qHTS Validation Assay for Inhibitors for MPP8 Chromodomain Interactions with Methylated Histone Tails (AID 488949).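 Further: AlphaScreen signal from MPP8 chromodomain bound to biotinylated H3K9me3 peptide; top concentration of the series differs between compounds; nearly all actives have a fitted effect of over 55% in size.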 In outline: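 AlphaScreen read-out: streptavidin donor and nickel chelate acceptor beads (final 10 ug/mL), 30 min in the dark at RT. Complex of 50 nM MPP8 and 50 nM b-H3(1-18)K9me3 peptide had been exposed to compounds for 30 min beforehand.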
Sequence of M-phase phosphoprotein 8 (Homo sapiens) (Q99549 whole entry, looked up): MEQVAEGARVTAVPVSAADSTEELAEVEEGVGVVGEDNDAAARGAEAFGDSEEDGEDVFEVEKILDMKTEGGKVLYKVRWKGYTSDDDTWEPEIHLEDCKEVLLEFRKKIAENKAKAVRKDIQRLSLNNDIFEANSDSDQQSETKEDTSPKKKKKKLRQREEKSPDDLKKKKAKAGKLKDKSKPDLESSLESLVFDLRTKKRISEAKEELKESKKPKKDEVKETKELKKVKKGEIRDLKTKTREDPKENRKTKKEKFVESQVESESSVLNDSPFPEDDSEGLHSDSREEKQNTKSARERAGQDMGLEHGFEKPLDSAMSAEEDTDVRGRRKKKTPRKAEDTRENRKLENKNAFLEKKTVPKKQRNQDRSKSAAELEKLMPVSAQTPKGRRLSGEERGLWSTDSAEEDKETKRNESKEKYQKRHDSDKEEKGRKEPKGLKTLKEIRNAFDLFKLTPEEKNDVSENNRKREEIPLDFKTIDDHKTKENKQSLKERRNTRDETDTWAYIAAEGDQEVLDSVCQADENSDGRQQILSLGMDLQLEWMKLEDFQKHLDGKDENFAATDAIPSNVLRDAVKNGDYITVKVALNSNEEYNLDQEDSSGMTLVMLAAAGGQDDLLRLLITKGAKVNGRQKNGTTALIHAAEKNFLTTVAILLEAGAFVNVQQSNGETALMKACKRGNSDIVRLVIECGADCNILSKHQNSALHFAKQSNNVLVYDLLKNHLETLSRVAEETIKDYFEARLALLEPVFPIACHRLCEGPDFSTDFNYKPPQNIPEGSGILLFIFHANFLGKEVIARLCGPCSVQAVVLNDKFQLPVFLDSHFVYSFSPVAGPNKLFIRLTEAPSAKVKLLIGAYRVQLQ

Sequence of Nucleoprotein (Lymphocytic choriomeningitis virus (strain Armstrong)) (P09992 whole entry, looked up): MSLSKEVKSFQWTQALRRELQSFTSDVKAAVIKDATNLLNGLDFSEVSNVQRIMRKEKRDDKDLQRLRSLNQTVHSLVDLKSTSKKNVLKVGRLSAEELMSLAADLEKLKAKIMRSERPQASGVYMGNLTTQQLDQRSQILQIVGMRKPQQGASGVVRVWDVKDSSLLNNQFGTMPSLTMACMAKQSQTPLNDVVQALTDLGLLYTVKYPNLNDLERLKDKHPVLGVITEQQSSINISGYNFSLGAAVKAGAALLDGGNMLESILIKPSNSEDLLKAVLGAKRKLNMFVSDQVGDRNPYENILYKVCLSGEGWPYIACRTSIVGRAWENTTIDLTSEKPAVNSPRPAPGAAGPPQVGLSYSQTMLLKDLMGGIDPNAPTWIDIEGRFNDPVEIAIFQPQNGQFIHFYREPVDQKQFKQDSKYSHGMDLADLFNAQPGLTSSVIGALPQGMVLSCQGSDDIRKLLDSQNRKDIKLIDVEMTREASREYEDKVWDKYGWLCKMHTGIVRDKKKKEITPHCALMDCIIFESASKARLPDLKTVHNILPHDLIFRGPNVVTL
Sequence of Flap endonuclease 1 (Homo sapiens) (P39748 whole entry, looked up): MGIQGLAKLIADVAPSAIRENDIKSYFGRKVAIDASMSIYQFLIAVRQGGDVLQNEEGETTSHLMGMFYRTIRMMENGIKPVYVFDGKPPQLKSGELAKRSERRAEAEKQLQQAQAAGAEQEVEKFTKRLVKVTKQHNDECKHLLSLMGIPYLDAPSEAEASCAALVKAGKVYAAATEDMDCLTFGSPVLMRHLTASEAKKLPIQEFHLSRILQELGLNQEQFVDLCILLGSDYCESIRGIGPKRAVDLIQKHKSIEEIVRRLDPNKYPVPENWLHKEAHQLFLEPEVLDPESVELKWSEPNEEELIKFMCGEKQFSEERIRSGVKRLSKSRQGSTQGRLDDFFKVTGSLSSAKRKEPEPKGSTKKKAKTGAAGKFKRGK

`O=c1[nH]ccc2c(O)cccc12`: the compound was called inactive in [1], in assay [2] and in assay [4]. For the same compound, the Potency result in assay [3], in [5], in assay [6], in [7] and in assay [8] was “inactive” each time.
As for `Clc1ccc(N2CCN(Cc3c[nH]c4ncccc34)CC2)cc1`, the result in assay [1], in [2] and in assay [4] was inactive. For the same compound, the Potency entry in assay [3], in assay [5], in assay [6], in assay [7] and in assay [8] was “inactive” each time.
For `CCCn1c(=O)c2[nH]c(C3CCCC3)nc2n(CCC)c1=O`, the result in assay [1], in [2] and in assay [4] was inactive. In addition, the Potency entry in assay [3], in assay [5], in assay [6], in assay [7] and in assay [8] was “inactive” throughout.
For `NC(=O)CNCCC(c1ccccc1)c1ccccc1`, the call in [1], in assay [2] and in assay [4] was inactive. Moreover, the Potency result in assay [3], in assay [5], in assay [6], in assay [7] and in [8] was “inactive” each time.
Regarding `C[N+](C)(C)CC=O`, the outcome in assay [1] and in assay [2] was inactive. Further, the Potency entry in [3], in assay [5], in assay [6], in [7] and in assay [8] was “inactive” each time.
Take `O=c1[nH]c2cc([N+](=O)[O-])c([N+](=O)[O-])cc2[nH]c1=O`: the compound was classed as inactive in [1], in assay [2] and in assay [4]. Besides, the Potency entry in [3], in assay [5], in [6], in assay [7] and in assay [8] was “inactive” in each case.
Consider `NCCCNCCCCNCCCN`, for which the compound was called inactive in [1] and in [2]. The Potency entry in assay [3], in assay [5], in [6], in assay [7] and in assay [8] was “inactive” in each case.
For `NC[C@H]1O[C@@H](n2cnc3c(N)ncnc32)[C@H](O)[C@@H]1O`, the compound was classed as inactive in assay [4]. The Potency entry in [5], in assay [6], in assay [7] and in assay [8] was “inactive” each time.
As to `Cc1cc(Cn2cnc3c2C[C@@H](C(=O)O)N(C(=O)C(c2ccccc2)c2ccccc2)C3)ccc1N`, the call in [4] was inactive. The Potency result in assay [5], in [6], in assay [7] and in [8] was “inactive” each time.
Consider `COc1cc(CC(=O)O)ccc1O`, for which the outcome in [1], in [2] and in assay [4] was inactive. Also, the Potency result in [3], in [5], in assay [6], in [7] and in assay [8] was “inactive” throughout.
As for `NC1(C(=O)O)CC1`, the compound was classed as inactive in assay [1] and in assay [2]. Also, the Potency result in [3], in [5], in [6], in [7] and in assay [8] was “inactive” in each case.
For `C[N+](C)(C)CCOP(=O)(O)OP(=O)([O-])OC[C@H]1O[C@@H](n2ccc(N)nc2=O)[C@H](O)[C@@H]1O`, the outcome in [4] was inactive. Also, the Potency entry in [5], in [6], in [7] and in [8] was “inactive” each time.
`CN1CCc2cccc3c2C1Cc1ccc(O)c(O)c1-3` (configuration not stated): the Potency in [9] is 2.94 µM (active); in assay [10], 3.7 µM (active). In addition, in [4], the result was inactive. The Potency result in assay [5], in assay [6], in assay [7] and in assay [8] was “inactive” in each case.
Turning to `N.N.O=C(O)C1(C(=O)O)CCC1.[Pt]`, the result in assay [1] and in assay [2] was inactive. In addition, the Potency entry in [3], in [5], in assay [6], in assay [7] and in [8] was “inactive” throughout.
For the compound `O=C(O)CC1CC(c2ccccc2)=NO1` (configuration not stated), the Potency result in [11], in assay [12], in assay [5], in [6], in assay [7] and in assay [8] was “inactive” throughout. The result in assay [4] was inactive.
`c1ccc2c(c1)CC(N1CCN(c3cccc4c3OCCO4)CC1)C2`: the compound was called inactive in assay [1], in assay [2] and in [4]. Further, the Potency result in assay [3], in [5], in assay [6], in assay [7] and in assay [8] was “inactive” each time.
Consider `COc1ccccc1N1CCN(CCCNc2c(C)c(=O)n(C)c(=O)n2C)CC1`, for which the result in assay [1] and in assay [2] was inactive. Also, the Potency result in assay [3], in assay [5], in [6], in [7] and in assay [8] was “inactive” each time.
Regarding `O=c1onc2cnc3ccccc3n12`, the result in assay [1] and in [2] was inactive. Further, the Potency result in assay [3], in assay [5], in assay [6], in assay [7] and in assay [8] was “inactive” in each case.
Consider `N#C/C(=C\c1ccc(-c2cc(Cl)ccc2Cl)o1)C(=O)Nc1cccc2ncccc12`, for which the compound was called inactive in [4]. For the same compound, the Potency entry in [5], in assay [6], in assay [7] and in assay [8] was “inactive” throughout.
As for `CC(N)=O`, the outcome in [1] and in assay [2] was inactive. Besides, the Potency result in [3], in assay [5], in assay [6], in assay [7] and in assay [8] was “inactive” each time.
With `N#C/C(=C\c1ccc(O)c(O)c1)C(=O)NCCCc1ccccc1`, the outcome in assay [1] and in assay [2] was inactive. Moreover, the Potency result in [3], in assay [5], in [6], in assay [7] and in assay [8] was “inactive” throughout.
For the compound `CNC(=O)[C@H]1O[C@@H](n2cnc3c(NCc4ccc(N)cc4)ncnc32)[C@H](O)[C@@H]1O`, the call in [4] was inactive. Further, the Potency entry in assay [5], in [6], in assay [7] and in assay [8] was “inactive” throughout.
For the compound `COc1ccc(-c2ccc(N)[n+](CCCC(=O)O)n2)cc1`, the compound was called inactive in assay [1] and in assay [2]. Moreover, the Potency entry in assay [3], in [5], in assay [6], in assay [7] and in assay [8] was “inactive” each time.
Take `NC(=S)NCCC[C@H](N)C(=O)O`: the call in assay [4] was inactive. In addition, the Potency result in [5], in assay [6], in assay [7] and in assay [8] was “inactive” in each case.
Regarding `Nc1ncnc2c1ncn2[C@@H]1O[C@H](COP(=O)(O)CP(=O)(O)OP(=O)(O)O)[C@@H](O)[C@H]1O`, the Potency result in assay [13], in assay [5], in assay [6], in [7] and in [8] was “inactive” throughout.
With `CCN(CC)CCOC(=O)c1cc(Cl)c(N)cc1OC`, the call in assay [1] and in assay [2] was inactive. The Potency entry in assay [3], in assay [5], in [6], in assay [7] and in assay [8] was “inactive” each time.
For the compound `Cn1c(=O)c2[nH]c(-c3ccc(S(=O)(=O)O)cc3)nc2n(C)c1=O`, the outcome in assay [1] and in assay [2] was inactive. Moreover, the Potency entry in [3], in assay [5], in assay [6], in assay [7] and in assay [8] was “inactive” in each case.
